Source: PubChem (The Scripps Research Institute Molecular Screening Center)
Rows were chosen to be rich in hits. Some 2.3% of all compounds tested hit in one or more screens of this group.
M1 PAM: positive allosteric modulators of human M1 muscarinic receptor | P11229 | CHO-K1 hM1, Fluo-8 calcium fluorescence, ACh EC20; 0% = ACh EC20, 100% = maximal ACh | activation, % at 3 µM | hit rate 0.088% among 360,000 | AID 588819; in the data active = activation above about 19%, passing the limit was not always enough
Target sequence (P11229 whole entry, looked up): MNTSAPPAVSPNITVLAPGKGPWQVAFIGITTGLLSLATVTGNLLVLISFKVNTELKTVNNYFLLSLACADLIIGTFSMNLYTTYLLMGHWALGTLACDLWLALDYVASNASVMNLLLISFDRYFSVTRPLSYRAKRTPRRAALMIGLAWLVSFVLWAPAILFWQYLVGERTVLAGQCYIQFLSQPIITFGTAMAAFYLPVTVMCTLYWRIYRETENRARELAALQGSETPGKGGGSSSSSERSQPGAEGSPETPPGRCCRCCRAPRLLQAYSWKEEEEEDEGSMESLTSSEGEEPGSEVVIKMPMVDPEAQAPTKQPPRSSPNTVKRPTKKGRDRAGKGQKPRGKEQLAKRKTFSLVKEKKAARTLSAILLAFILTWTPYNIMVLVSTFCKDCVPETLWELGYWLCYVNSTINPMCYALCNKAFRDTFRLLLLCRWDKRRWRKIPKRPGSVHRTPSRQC
M1 antag: blocks human M1 muscarinic receptor; P11229; hit rate 1.3% among 360,000; AID 588852; CHO-K1 hM1, Fluo-8 calcium fluorescence, ACh EC80 antagonist; inhibition, % at 3 µM;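 active = percent inhibition above its own plate's cutoff, namely the mean of that plate's compound wells plus 3 SD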;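 note: peak over basal fluorescence ratio during 140 s after agonist addition; 0% = ACh EC80 plus DMSO and 100% = DMSO alone without agonist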
M1 ag: agonists of human M1 muscarinic receptor; AID 588814; activation, % at 3 µM; CHO-K1 hM1, Fluo-8 calcium fluorescence, agonist mode; 0% DMSO, 100% acetylcholine EC100; hit rate 0.33% among 360,000;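 active = activation above the run's mean compound activation plus 3 SD, cut at about 16% in these data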;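 note: peak over basal fluorescence ratio within a 140 s kinetic read after compound addition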
CHO-K1 Ca antag: nonselective inhibitor or artifact in parental CHO-K1 cells; ATP-induced calcium, Fluo-8 fluorescence; inhibition, % at 3 µM; hit rate 0.6% among 360,000;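 active = inhibition above a per-plate cutoff, the plate's mean sample inhibition plus 3 SD, cut at about 24% in these data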;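 note: 0% = DMSO plus EC80 ATP and 100% = DMSO alone without ATP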
CHO-K1 Ca PAM: counter-screen for M1 PAMs: effect in parental CHO-K1 cells | AID 602247 | activation, % at 3 µM | ATP EC20, Fluo-8 calcium fluorescence; 0% at ATP EC20, 100% at ATP max | hit rate 0.02% among 360,000;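 active = activation above the run cutoff, the mean activation of all test compounds plus 3 SD, cut at about 40% in these data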;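 note: peak over basal fluorescence ratio in a 140 s read after ATP addition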
M1 ag parental: M1 agonist counterscreen hit in parental CHO-K1 cells | hit rate 0.48% among 360,000 | activation, % at 3 µM | Fluo-8 calcium fluorescence; scaled to maximal ATP response, vehicle zero | AID 602248; in the data active = activation above about 15%;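 note: untransfected CHO-K1 host cells lacking M1 receptor as counterscreen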
* marks the source's active call; other numbers are inactive results.

SMILES	M1 PAM	M1 antag	M1 ag	CHO-K1 Ca antag	CHO-K1 Ca PAM	M1 ag parental
Cn1c(=O)n(C)c2cc([N+](=O)[O-])c(N3CCN(S(=O)(=O)c4ccc5ccccc5c4)CC3)cc21	5	-4	0	-14	12	1
COc1ccc(CN2CCN(C(=O)CCC(=O)Nc3nnc(C(F)(F)F)s3)CC2)cc1F	-9	9	-3	-28	9	7
CCCCC#Cc1cncc(C(=O)NN)c1	4	-6	4	-2	12	19*
c1ccc(CN2CCCC3(CCCN(Cc4nc(CC5CC5)no4)C3)C2)cc1 (centres undefined)	-13	19	-8	-3	19	0
CC(C)Cn1c(N)c(C(=O)COC(=O)c2ccc(O)cc2)c(=O)n(C)c1=O	7	-4	-2	-6	6	4
CCCNC(=O)C1(C)CCCN(Cc2cc(-c3ccccc3)nn2C)C1 (centres undefined)	-3	6	-1	2	16	3
Cn1c(=Nc2ccc(N3CCOCC3)cc2)ccc2ccccc21	-13	48*	-6	0	-4	0
O=C(N/N=C/c1ccc(Cl)cc1)c1ccc2nc[nH]c2c1	-14	29*	0	5	-4	5
O=C(Nc1cccc(Cl)c1)Nc1csc([N+](=O)[O-])c1	0	26	6	20	-6	16*
Cc1cccc(N2C(=O)c3cccc4c(N)ccc(c34)C2=O)c1	-27	43*	108*	35*	-15	124*
CN(C(=O)c1cccs1)C1(C)CCS(=O)(=O)C1 (centres undefined)	12	-17	0	-8	3	1
Cn1c(=O)c2c(nc(SCC(=O)N3CCc4ccccc4C3)n2C)n(C)c1=O	17	-5	16*	8	-11	0
CN1C(=O)c2cccc3c(N(C)C)ccc(c23)C1=O	3	-4	14	9	9	23*
CCOC(=O)N1CCC(N2CCCC(CO)(Cc3ccccc3C)C2)CC1 (centres undefined)	-20	26*	-10	-3	1	0
Cc1ccc(S(=O)(=O)n2c(N)nc3ccccc32)cc1	-27	98*	-8	-20	16	2
O=[N+]([O-])c1cc(C(F)(F)F)cc([N+](=O)[O-])c1NCCNC(=S)Nc1ccc(Cl)c(Cl)c1	-10	30	4	27*	-16	13
C=CCc1cc(Cl)ccc1OCCOCCNC(C)CC (centres undefined)	-24	38*	-8	-9	-2	3
Nc1ccc(S(=O)(=O)c2ccc(N)cc2)cc1	5	-35	-2	26*	-9	2
O=C(c1ccc(Cn2cc([N+](=O)[O-])cn2)o1)N1CCCCCC1	2	-1	-5	-14	-13	1
COc1ccc(C(=O)C2CCCN(Cc3cnc(N4CCOCC4)s3)C2)c(OC)c1 (centres undefined)	7	0	-8	-8	-4	0
CCOc1ccc(S(=O)(=O)Nc2cnc3ccccc3c2)cc1	0	15	3	25*	1	14
COc1cc(C(=O)N/N=C(\C)Cn2nc([N+](=O)[O-])cc2C)ccc1O	7	-2	-8	28*	-12	0
COc1cc(C)ccc1S(=O)(=O)NC(=O)C1(C)CCN1C(=O)c1ccc(C2CCCCC2)cc1 (centres undefined)	13	-23	-5	27*	-14	0
Cc1cc(CN(C)C(=O)c2cc(COc3ccc4ncccc4c3)on2)on1	-9	19	3	9	3	13
COc1ccc(C(=O)N(C)Cc2ccccn2)cc1OC1CCN(C(C)C)CC1	6	-10	-5	-2	-12	0
COC(=O)Cc1ccc(OC2(C)CCN(Cc3csc4ccccc34)C2)cc1 (centres undefined)	-26	29*	-9	-14	13	0
C=CC#CC[N+]1(CC#Cc2ccccc2)CCOCC1	-3	-3	-13	0	3	-1
O=C(Cc1ccc(NC(=O)C2CCN(C(=O)C3CC3)CC2)cc1)Nc1cccc(C(=O)N2CCCC2)c1	11	-16	0	-27	21	0
CC(=O)OC1COC(n2c(O)c(N=NC(N)=S)c3ccccc32)C(OC(C)=O)C1OC(C)=O (centres undefined)	-1	0	-2	2	2	2
O=c1oc(-c2ccccc2NS(=O)(=O)c2ccc(F)cc2)nc2ccccc12	2	-1	-2	-12	-6	0
